esBAF inh: blocks esBAF chromatin remodeling in mouse ES cells. Bmi1-luciferase knock-in reporter, 24 h; 100% = twice the neutral-well signal. reporter increase, % at 12.5 µM. actives 2% (n = 350,000). AID 602393; in the data active = activation above about 40%; inconclusive = no clear call, values can overlap the other calls;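 also: 0% = median of the plate's neutral control wells and 100% = double that signal; a rise in the Bmi1 reporter signal indicates esBAF inhibition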
HSF-1 act: increases HSF-1 driven luciferase reporter signal. NIH3T3-HGL HSF-1 luciferase reporter, MG132, 8 h; 100% = twice DMSO control signal. activation, % at 9 µM. actives 1.7% (n = 300,000). AID 504408;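 active = mean replicate activation of at least 50% with a set share of replicates each reaching 50%; inconclusive = only one of those two conditions met; inactive = mean below 50% and too few replicates reaching it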;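 also: 0% = median of the neutral control wells and 100% = twice that signal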
HSF1 inh: HSF1 inhibition; NIH3T3-HGL HSE-luciferase, MG132-induced, luminescence 8 h; hits give low values; activity change, negative = inhibition, % at 7.5 µM (by protocol); actives 0.77% (n = 300,000);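 active = more than half of replicate wells show activity change below -50%, luminescence cut by over half; inconclusive = some wells, but at most half, below -50%; inactive = no replicate well below -50%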;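 also: luciferase reports HSF-1 transcriptional activity via heat shock element; 0% = median of DMSO wells and -100% = zero luminescence signal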
Wnt act: Wnt/beta-catenin pathway activation; Wnt/beta-catenin reporter cell assay, activator, plate reader; activation, % at 9.35 µM; actives 1.2% (n = 300,000); in the data active = activation above about 30%, passing the limit was not always enough; inconclusive = no clear call, values can overlap the other calls;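 also: 0% = neutral control wells and 100% = positive control wells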
MITF act: increases MITF-driven TRPM1 promoter luciferase signal; SK-MEL-5 TRPM1-promoter luciferase, 24 h; % of positive control, neutral wells = 0; activation, % at 12.5 µM; actives 0.75% (n = 300,000);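 active = mean activation of at least 80% with every replicate also reaching 80%; inconclusive = mean reaches 80% but some replicate falls short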;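 also: 0% = neutral control wells and 100% = parthenolide positive control wells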
SMARCA2 act: SMARCA2 function activation, primary screen; MG213 cells, MMTV-luciferase reporter, dexamethasone, overnight; activation, % at 9.1 µM; actives 1% (n = 370,000); in the data active = activation above about 7.8%;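 also: 0% = vehicle wells and 100% = reference activator wells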
An asterisk follows results filed as active; ? = inconclusive; . = no result given. Hits are enriched below; roughly 4.3% of the tested compounds scored in any of these assays.

SMILES	esBAF inh	HSF-1 act	HSF1 inh	Wnt act	MITF act	SMARCA2 act
CN(CC(=O)Nc1ccc(N2CCOCC2)cc1)Cc1c(O)ccc2ccccc12	0	198*	160	-1	-8	-4
O=C(Nc1ccc2c(c1)Cc1ccccc1-2)c1ccc(Br)o1	51*	13	20	18	59	2
CCCC#Cc1cnc2c(c1)C(=O)N([C@H](C)CO)C[C@@H](C)[C@H](CN(C)C(=O)C1CCC1)O2	2	.	.	.	.	.
COc1cc(C(=O)N2CCSCC2)ccc1OC1CCN(C(C)=O)CC1	12	-66	-55*	0	3	0
Cc1ccc2cc(/C=N/Nc3nc4ccccc4[nH]3)c(Cl)nc2c1	.	19	17	.	14	7.8*
Cn1c(=NC(=O)COc2ccccc2)sc2cc(F)cc(F)c21	.	3	-2	.	.	.
CSc1ccc(C2c3[nH]c4ccccc4c3CCN2C(=O)c2cc(C)n(C)n2)cc1 (stereo not given)	.	53*	37	.	.	.
Cc1ccnc(SCC(=O)c2cccs2)n1	.	24	15	44*	93*	4
COc1cccc(NC(=O)C2CC2(c2cccc(OC)c2)c2cccc(OC)c2)c1 (stereo not given)	.	27	3	-2	2	-2
COc1ccc(N(C)S(=O)(=O)c2cccc(C(=O)Nc3nnc(C4CC4)s3)c2)cc1	-7	-52	-39	0	1	-3
COc1cccc(-c2nnc3sc(-c4ccc(C)cc4)nn23)c1	.	-5	-5	.	.	.
COc1cc(-c2noc(-c3cccc(Cl)c3)n2)cc(OC)c1OC	3	-15	-4	-4	.	-1
O/C(=C\c1nc2ccccc2[nH]1)c1cccs1	42*	60*	50	39*	6	2
CCCN(C)C[C@H]1Oc2cc(-c3ccc(C)cc3)ccc2S(=O)(=O)N([C@@H](C)CO)C[C@H]1C	0	.	.	.	.	.
CCOC(=O)N1CCN(C(=O)CSCC(=O)Nc2nc(-c3ccc4c(c3)OCO4)cs2)CC1	?	.	.	0	17	.
C=CCNC(=O)/C(=C/c1cn(-c2ccccc2)nc1-c1cccc([N+](=O)[O-])c1)NC(=O)c1ccccc1	.	8	5	.	-10	2
Nc1c(C(=O)Nc2ccccc2Cl)nnn1-c1ccc2c(c1)OCCO2	32	58*	36	18	132*	2
Cc1ccc(S(=O)(=O)N2CCCC(C(=O)Nc3cccnc3)C2)cc1 (stereo not given)	8	2	-5	.	.	-4
COc1cc(OC)cc(C(=O)Nc2ccc(-n3cnnn3)c(C)c2)c1	.	6	9	-1	108*	7
O=C(CN1CCCCC1)Nc1scc2c1c(=O)oc1ccccc12	?	11	14	38*	.	-1
Cc1c(C(=O)Nc2ccc3c(c2)CCC3)cccc1[N+](=O)[O-]	82*	57*	19	15	92*	3
COc1ccc(/C=C/C(=O)c2cccc(-n3cnnn3)c2)cc1O	1	57*	27	0	2	-3
C[C@@H]1CN([C@H](C)CO)C(=O)c2cc(C#CCN(C)C)cnc2O[C@@H]1CN(C)Cc1ccc(F)cc1	2	.	.	.	.	.
O=S(=O)(c1ccc(F)cc1)N1CC[C@@H]2[C@@H](CO)Nc3ccc(-c4ccc(F)cc4)cc3[C@@H]21	-4	.	.	.	.	.
Cc1ccccc1CS(=O)(=O)c1nnc([C@H](CC(C)C)NC(=O)OC(C)(C)C)o1	4	107*	74	-3	-82	-11
SMILES	esBAF inh	HSF-1 act	HSF1 inh	Wnt act	MITF act	SMARCA2 act
CS(=O)(=O)Nc1cccc(NC(=O)c2cccc3c(-c4ccc(F)c(F)c4)coc23)c1	52*	.	.	-1	.	0
c1ccc(C2=NN(c3ccccc3)CC2)cc1	46*	20	18	50*	88*	5
Cc1nc2ccc(S(=O)(=O)NC(C(=O)NCc3cccs3)C(C)C)cc2s1 (stereo not given)	-46	-84	-81*	-3	6	1
O=C(Nc1ccc(-c2nc3ccccc3s2)cc1)c1cc(-n2cnnc2)ccc1Cl	60*	-2	0	4	-49	-4
O=C1CSC(=S)N1/N=C/c1cccnc1	.	-11	5	41*	.	-4
Cc1ccc(S(=O)(=O)Nc2ccc3c(c2)C(=O)N([C@@H](C)CO)C[C@H](C)[C@H](CN(C)Cc2ccc4c(c2)OCO4)OCCCC[C@H](C)O3)cc1	4	.	.	.	.	.
CCCCn1c(N)c(N(CC(C)C)C(=O)c2cccc(S(=O)(=O)N3CCCCC3)c2)c(=O)[nH]c1=O	-4	-77	-71*	-1	-2	-3
C/C=C/c1ccc2c(c1)O[C@@H](CN(C)C(=O)CN(C)C)[C@@H](C)CN([C@@H](C)CO)S2(=O)=O	0	.	.	.	.	.
Cc1ccc(O)c(NC(=O)C2CCCCC2)c1	.	68*	68	-2	-2	4
Cc1cc(C(=O)CSc2nnnn2-c2ccccc2)c(C)n1-c1ccc2c(c1)OCO2	.	6	-6	-2	0	-2
CNC(=O)C[C@@H]1CC[C@H]2[C@@H](COc3ccc(NC(=O)c4ccc(F)cc4)cc3C(=O)N2C)O1	1	.	.	.	.	.
O=C(Nc1ccc(N2CCCC2)cc1)c1ccccc1F	42*	24	6	.	61	4
O=S(=O)(c1ccc(Cl)cc1)N1CCN(Cc2ccc(O)c3ncccc23)CC1	.	6	0	36*	-64	-3
O=C(NC1Cc2ccccc2C1)[C@@H]1[C@@H](CO)[C@@H]2Cn3c(cccc3=O)[C@H]1N2C(=O)CC1CC1	0	.	.	.	.	.
COc1ccc(-n2ncc3c(NCC(C)C)ncnc32)cc1	.	9	12	.	0	5
CC(=O)Nc1ccc(S(=O)(=O)NCc2ccc(C(=O)NCc3ccc(Cl)cc3)cc2)cc1	-3	-6	-1	-3	4	0
COc1cccc(C#Cc2ccc3c(c2)O[C@H](CN(C)C(=O)c2ccccn2)[C@H](C)CN([C@@H](C)CO)S3(=O)=O)c1	4	.	.	.	.	.
CCC(c1ccccc1)c1nc(-c2ccccn2)no1 (stereo not given)	47*	9	-1	.	25	0
COC(=O)c1ccc(C(=O)OC)c(-n2c(=O)c3ccccc3c3ccccc3c2=O)c1	.	78*	53	-2	-39	-2
CCN1C(=O)c2cccc3c(S(=O)(=O)Nc4ccccn4)ccc1c23	-13	12	19	14	.	-4
Cc1noc(C)c1S(=O)(=O)Nc1ccc2c(c1)C(=O)N([C@@H](C)CO)C[C@@H](C)[C@@H](CN(C)C(=O)Nc1ccc3c(c1)OCO3)O2	0	.	.	.	.	.
c1ccc(-c2noc(-c3ccc4ccccc4c3)n2)nc1	-6	-82	-78*	.	.	.

From PubChem
